LGR2 antag: blocks bursicon-induced cAMP signaling via Drosophila LGR2; HEK293 LGR2, CRE-luciferase, bursicon-stimulated, 4 h; inhibition, % at 9.99 µM; 380,000 compounds, 0.35% hits; AID 720647;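 active means drop in luminescence signal, shown as inhibition above about 50% in the replicate tests, limit read from the data, passing the limit was not always enough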;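 further: agonist challenge used bursicon conditioned medium at about half maximal strength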
TWEAK Fn14 block: inhibitors of TWEAK-Fn14 interaction signaling. TWEAK-stimulated Fn14 reporter cells, luciferase luminescence, 8 h. inhibition, % at 10 µM. 360,000 compounds, 2% hits; in the data active means inhibition above about 50%
HSF-1 act: increases HSF-1 driven luciferase reporter signal; NIH3T3-HGL HSF-1 luciferase reporter, MG132, 8 h; 100% = twice DMSO control signal; activation, % at 9 µM; 300,000 compounds, 1.7% hits; AID 504408;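 active means mean replicate activation of at least 50% with a set share of replicates each reaching 50%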
EBV LMP1 NFkB: reduces LMP1-driven NF-kappaB luciferase signal; LMP1-induced NF-kappaB luciferase reporter cells, luminescence; inhibition, % at 12.5 µM; 350,000 compounds, 0.69% hits; in the data active means inhibition above about 41%
HSF1 inh: HSF1 inhibition; NIH3T3-HGL HSE-luciferase, MG132-induced, luminescence 8 h; stronger effect = lower value; activity change, negative = inhibition, % at 7.5 µM (by protocol); 300,000 compounds, 0.77% hits; AID 2098;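 active means more than half of replicate wells show activity change below -50%, luminescence cut by over half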;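 further: luciferase reports HSF-1 transcriptional activity via heat shock element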
TROY NFkB inh: TROY signaling inhibition; Q293 LMP1-TROYcd NF-kB luciferase reporter, 4 h; inhibition, % at 10 µM; 360,000 compounds, 0.98% hits; AID 1347056;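 active means compounds whose plate-normalised and pattern-corrected inhibition of the luciferase reporter signal at the single screening dose is 50% or more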
A number is an active result; . = inactive; ? = inconclusive; / = not tested or not shown. Only some compounds are listed: those with a hit (about 3.6% of all), similar ones and a draw of the others.

SMILES	LGR2 antag	TWEAK Fn14 block	HSF-1 act	EBV LMP1 NFkB	HSF1 inh	TROY NFkB inh
CN(c1ccccc1)c1ccc(/C=C(\C#N)c2nnc3n2CCCCC3)cc1[N+](=O)[O-]	.	.	.	.	.	.
COc1ccc(S(=O)(=O)N(C)C[C@H]2OCCCC[C@@H](C)Oc3ccc(NS(C)(=O)=O)cc3C(=O)N([C@@H](C)CO)C[C@H]2C)cc1	.	/	/	/	/	/
Cc1ccc(-n2ncc3c(NNC(=O)c4ccco4)ncnc32)cc1Cl	.	50	.	.	.	.
O=c1cc(N2CCc3ccccc32)[nH]c(=O)n1-c1ccccc1Cl	.	.	.	.	.	.
CC(C)(C)c1nc(SCC(=O)Nc2ccc3c(c2)OCCO3)c2ccccc2n1	.	.	.	.	.	.
N#CC1(C#N)CC(C=O)=C(N)C1(C#N)CC(=O)C12CC3CC(CC(C3)C1)C2 (configuration not stated)	.	87	.	.	.	.
CCOC(=O)N1CCN(C(=O)c2ccc(Cn3c(=S)[nH]c4cc(OCC)c(OCC)cc4c3=O)cc2)CC1	?	.	.	.	.	58
Cc1ccc(C(=O)Nc2sc3c(c2C(=O)O)CCCC3)o1	.	.	.	.	.	.
CCOC(=O)c1ccc(NC(=O)/C=C/c2cccs2)cc1	.	.	53	.	.	.
Cc1ccc(C(=O)Nc2ccc3nc(C)sc3c2)s1	/	.	56	.	.	.
OCC1(CCCc2ccccc2)CCN(C2CCSCC2)CC1	.	.	73.8	.	.	.
COCCn1c(C)cc(C(=O)Cn2nc(C(=O)O)c3ccccc3c2=O)c1C	.	69	.	.	.	.
COc1cccc(/C=C/C(=O)NCc2ccc3c(c2)OCO3)c1	.	.	.	.	-85	.
O=C(c1ccccn1)N1CC2(C1)[C@H](c1ccccc1)[C@@H](CO)N2Cc1ccccc1	.	/	/	/	/	/
O=C(C[C@@H]1C[C@@H]2c3cc(NC(=O)NC4CCCCC4)ccc3O[C@@H]2[C@H](CO)O1)NC1CCCCC1	.	/	/	/	/	/
Cc1nn(-c2ccccc2)c(C)c1NC(=O)COc1ccc2ccccc2c1	.	.	.	.	.	55
CN(C)c1ncnc2[nH]ncc12	.	.	/	.	/	.
O=C(C[C@H]1C[C@H]2c3cc(NC(=O)Nc4ccccc4)ccc3O[C@H]2[C@H](CO)O1)NCc1ccccn1	.	/	/	/	/	/
CC(C)CC#Cc1ccc([C@H]2[C@@H](CO)N3C(=O)CN(C(=O)NC4CCCC4)C[C@@H]23)cc1	.	/	/	/	/	/
Cc1nc(NC(=O)c2cc3ccccc3o2)ccc1Br	.	.	.	.	.	.
CCOC(=O)c1c(-c2ccccc2Cl)csc1NC(=O)CSc1nc(C)cc(=O)[nH]1	.	.	.	.	.	59
CC[C@H](C)Cc1cn([C@@H](CCCCNC(=O)OC(C)(C)C)C(=O)NCCCCCCCCCCC(=O)N2CCN(C(=O)OC(C)(C)C)CC2)nn1	/	59	/	.	/	.
O=[N+]([O-])c1ccc(COn2nnc3ccccc32)cc1	.	.	.	.	.	.
C/C=C/c1ccc([C@@H]2[C@@H](CO)N3C(=O)CN(C(=O)NC4CCCC4)C[C@@H]23)cc1	.	/	/	/	/	/
CC(C)NC(=O)N(C)C[C@@H]1Oc2cc(C#C[C@@H](C)O)ccc2S(=O)(=O)N([C@@H](C)CO)C[C@@H]1C	.	/	/	/	/	/
SMILES	LGR2 antag	TWEAK Fn14 block	HSF-1 act	EBV LMP1 NFkB	HSF1 inh	TROY NFkB inh
C[C@@H]1CN([C@H](C)CO)C(=O)c2cccc(NC(=O)C3CCCCC3)c2O[C@@H]1CN(C)S(=O)(=O)c1ccccc1	.	/	/	/	/	/
C/C(=N\NC(=O)c1ccoc1C)c1cccnc1	.	.	.	.	.	.
Cc1c(NC(=O)C(C)N2C(=O)C3CCCCC3C2=O)c(=O)n(-c2ccccc2)n1C (configuration not stated)	.	.	.	.	.	.
CCCn1c(=O)c(C(=O)Nc2ncccc2O)c(O)c2ccccc21	.	87	.	.	.	.
Cc1noc(C)c1NC(=O)Nc1ccc2c(c1)C(=O)N([C@@H](C)CO)C[C@@H](C)[C@@H](CN(C)C(=O)Nc1cccc3ccccc13)O2	.	/	/	/	/	/
COCC(C)n1c(C)cc(C(=O)COC(=O)CNC(=O)c2ccccc2)c1C (configuration not stated)	.	.	.	.	.	.
C/C(=N\NC(=O)c1ccccc1Cl)c1ccccn1	.	.	.	.	.	.
Cc1nnc(SCC(=O)Nc2cc(-c3cc(C)c(C)cc3C)nn2-c2ccccc2)s1	.	.	.	50	.	.
CS(=O)(=O)Nc1ccc(-c2cnc3cccnn23)cc1	.	64.6	/	/	/	.
Cn1c(COc2ccccc2Br)nc2ccccc21	.	.	70	.	.	.
CNC[C@@H]1OCc2cnnn2CCCC(=O)N([C@H](C)CO)C[C@@H]1C	.	/	/	/	/	/
N#Cc1c2ccc(O)cc2n2ccccc12	.	56	.	.	.	.
Cc1cc(C)n(C(C)CNC(=O)c2ccc3c(c2)OCO3)n1 (configuration not stated)	.	.	.	.	.	.
O=C(Nc1ccc(Cl)cc1)N1CCC(CO)(Cc2ccccc2)CC1	.	.	.	.	.	.
CCOc1ccc(-c2cc(CCCC(=O)Nc3cccc(OC)c3)no2)cc1	.	57	.	47	.	.
CC1=NOC(=O)/C1=C\c1ccc(-c2ccc(Cl)c(C(=O)O)c2)o1	.	.	.	.	.	.
O=C1c2ccccc2C(=O)N1CCC(=O)N1CCCc2ccccc21	/	.	58	.	.	.
Cc1nc(Nc2ccccc2)sc1C	.	.	.	.	-52	.
Cc1ccc(SCC(=O)N2CCc3ccccc32)cc1	/	.	80	.	.	.
Cc1nc(CSc2ccc(Cl)cc2)cc(NCc2ccccc2)n1	/	.	.	.	.	.
O=C(Nc1ccc(N2CCOCC2)c(Cl)c1)c1cc2ccccc2o1	/	.	55	.	.	.
CCOC(=O)C1(CC2CCCCO2)CCN(Cc2nc3ccccc3[nH]2)CC1 (configuration not stated)	.	.	.	.	-97	.
O=C1C=C(NC2=CC3OC(c4ccccc4)OCC3OC2=O)CCC1 (configuration not stated)	59	71	.	.	.	.

Screening results from PubChem BioAssay.
